# From PubChem BioAssay
# USP10 block: blocks human USP10 ubiquitin-rhodamine cleavage | Q14694 | purified USP10, Ub-rhodamine fluorescence, 60 min | inhibition, % at 20 µM | actives 1.1% (n = 47,000)
# USP8 block: blocks human USP8 ubiquitin-rhodamine cleavage | inhibition, % at 20 µM | purified USP8, Ub-rhodamine cleavage fluorescence, 30 min | actives 4.2% (n = 47,000) | P40818
# UCHL1 block: human UCHL1 deubiquitinase inhibition; P09936; purified UCHL1, Ub-rhodamine cleavage fluorescence; inhibition, % at 20 µM; actives 0.2% (n = 47,000); AID 1645859
# Target sequence (P09936 whole entry, looked up): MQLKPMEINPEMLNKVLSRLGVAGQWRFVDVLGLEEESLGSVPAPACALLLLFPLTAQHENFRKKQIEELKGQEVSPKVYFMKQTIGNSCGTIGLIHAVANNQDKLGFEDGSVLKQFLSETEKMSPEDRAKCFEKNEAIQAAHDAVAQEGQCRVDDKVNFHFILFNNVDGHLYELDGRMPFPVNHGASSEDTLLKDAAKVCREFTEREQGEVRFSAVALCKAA
# USP7 block: inhibitors of human USP7 deubiquitinase; Q93009; purified USP7, Ub-rhodamine cleavage fluorescence; inhibition, % at 20 µM; actives 0.3% (n = 47,000)
# Starred values were filed as active, the others as inactive. This is a sample that favours compounds with a hit; in the whole collection about 5% have one here. No stated cut-off is given here; in the data, active means inhibition above about 30%; inactive means the rest.
SMILES,USP10 block,USP8 block,UCHL1 block,USP7 block
O=C1CC(c2ccccc2)n2nc(NC(=O)c3ccccc3F)nc2N1 (stereo unspecified),0,44*,-1,0
COc1ccc(CN2C[C@H]3CC[C@@]4(N=C(c5ccccc5)NC4=O)[C@H]3C2)cc1,-1,-12,0,-1
CC1=C(C(=O)N2CCCCC2)C(c2cccs2)n2c(nc3ccccc32)N1 (stereo unspecified),-1,-5,0,-2
CCc1cccc2c(C(=O)COc3ccc(C#N)cc3)c[nH]c12,16,82*,4,3
Cc1cnc2c(c1SCC(=O)N1CCC(C)CC1)c(=O)n(C)c(=O)n2C,-1,1,3,-3
CCOc1cccc2c1OC(C)(C)[C@H]1CC3(CCN(C(=O)c4ccc(NC(C)=O)nc4)CC3)CO[C@H]21,-1,1,-2,0
O=C(NCc1ccco1)c1cccnc1-c1nc2ccccc2s1,0,33*,6,-10
Cc1ccc(OCc2nc3ccccc3n2Cc2ccc(F)cc2)cc1,12,4,0,-62
Cc1nnc(NC(=O)C2CCN(S(=O)(=O)c3ccc4ccccc4c3)CC2)o1,5,-268,0,-4
CCc1nc(-c2cc(C(=O)N3CCOCC3)c3ccccn23)cs1,-6,-217,-34,-34
Cc1ccc2c(C(=O)CN3CCN(Cc4ccccc4)CC3)c(C)[nH]c2c1,-7,-3,-6,-12
O=C(Nc1ccc(F)cc1F)c1cc(-c2ccccn2)n[nH]1,13,52*,5,12
COCCn1c(=O)[nH]c(=O)c2c3c(cnc21)C(=O)CC(c1ccc(F)cc1)C3 (stereo unspecified),9,68*,-1,-7
O=C1Nc2c(Cl)cc(Cl)cc2C1(O)c1sc(NC2CCCCC2)nc1-c1ccccc1 (stereo unspecified),4,87*,-1,3
CCCCCCCc1cc(O)cc(OC(=O)c2c(CCCCCCC)cc(O)cc2O[C@H]2O[C@H](C(O)CO)[C@@H](O)[C@@H]2O)c1 (stereo partly specified),12,0,15,-4
O=C1COc2ccc(C(=O)NCc3ccc4c(c3)OCO4)cc2N1,2,2,1,3
Cc1nc(SCC(=O)Nc2ccc(S(N)(=O)=O)cc2)c2cnn(-c3ccccc3)c2n1,41*,-22,4,3
COc1ccc(NS(=O)(=O)c2cccc(NC(=O)CC(=O)c3ccc([N+](=O)[O-])cc3)c2)cc1,46*,12,4,15
COc1ccc(C(=O)N2CCC(Cc3nc(-c4ccc(F)cc4)no3)CC2)cn1,0,-5,0,1
CN(C)[C@@H]1[C@@H](O)[C@H](Oc2cccc(F)c2)C[C@H]1NC(=O)C1CCOCC1,-1,10,0,3
CC1NC(=O)[C@H]2C[C@H](C(=O)Nc3ccccc3)[C@@H]1N2Cc1ccccc1 (stereo partly specified),2,3,-2,-23
Cc1ccnc(-n2c(C)c(C)c3c(=N)n(CCO)cnc32)c1,-4,-53,-4,-1
COc1cc2c(=O)n(CCC(=O)NCc3ccco3)c(=O)n(CC(=O)Nc3c(C)cccc3C)c2cc1OC,-3,38*,8,9
O=C(Cc1ccc(F)cc1)NCC(=O)N1CCC2(CC1)NCCc1[nH]cnc12,-1,22,1,0
CC(OC(=O)c1cc(S(=O)(=O)Nc2ccc(S(C)(=O)=O)cc2)ccc1Cl)C(=O)Nc1ccc([N+](=O)[O-])cc1C(F)(F)F (stereo unspecified),18,-85,3,1
SMILES,USP10 block,USP8 block,UCHL1 block,USP7 block
Cc1cc(NC(=O)CN2C(=O)C(=O)c3ccccc32)ccc1-n1ncnn1,1,32*,-2,-8
COc1ccc(Nc2cc(-c3cccc(C(F)(F)F)c3)nc(-c3ccncc3)n2)cc1,-3,38*,-1,3
CN(C)CCCNC(=O)c1cc2cn(C3CCCC3)cc2s1,-3,63*,0,0
CC(C)(C)c1ccc(S(=O)(=O)Nc2ccc(Cc3ccncc3)cc2)cc1,6,-68,11,16
Cc1ccc2nc(N3CCc4ccccc4C3)c3nncn3c2c1,-7,45*,-2,3
COc1ccc(C)cc1S(=O)(=O)NNc1nc(C)cc(C)n1,2,76*,0,5
COc1cccc(-c2cn3c(-c4ccccc4)c(-c4ccccc4)nc3n2-c2ccccc2)c1,0,77*,0,2
COc1ccc(C2CC(=O)c3cnc4c(c3C2)c(=O)n(C)c(=O)n4C)cc1 (stereo unspecified),-2,-2,1,2
COc1ccc(NC(=O)Cn2c(=O)n(C3CCCCC3)c(=O)c3ccccc32)cc1,6,12,2,0
CNC(=O)c1c2n(c3ncccc13)CCN(S(=O)(=O)c1ccc(-c3ccccc3)cc1)C2,34*,14,0,7
O=C(NCCC1=CCCCC1)c1cc2c(s1)CS(=O)(=O)C2,-1,-2,1,-2
COc1ncccc1C(=O)N1CCC(c2ccnc3cc(C)nn23)CC1,0,17,0,3
Fc1ccc(Cn2cc(-c3noc(-c4ccco4)n3)nn2)cc1,-3,-5,0,-9
COc1ccc(Cl)cc1NC(=O)c1nc(-c2cn(-c3ccccc3)nn2)no1,32*,99*,9,-9
CC(C)(C)OC(=O)N1Cc2ccccc2C[C@H]1C(=O)N1CCC(C(=O)N[C@H](CC(N)=O)C(=O)O)(c2ccccc2)CC1,1,50*,4,4
COc1ccc(CNC(=O)c2c(O)c3cccnc3n(-c3ccccc3)c2=O)cc1,3,84*,2,3
CC1Cc2ccccc2N1Cc1cc[nH]c(=O)c1 (stereo unspecified),-9,45*,-18,-37
Cc1cccc(NCc2cc(=O)n3cccc(C)c3n2)c1C,-5,-6,-3,-1
CCn1c(SCc2ccccc2C)nnc1-c1cnccn1,-1,6,2,1
Cc1ccc(-c2c3c4n(c(-c5ccc(Cl)cc5)cn4c2C(=O)Nc2ccccc2Cl)CCCC3)cc1,-3,43*,4,-6
Cc1nc(-c2ccc(C(=O)Nc3ccc(F)cc3)cc2)cs1,24,65*,10,34*
Cc1c(C2CCCN(C(=O)c3ccn(C)n3)C2)n2c(nc1=O)CCC2 (stereo unspecified),4,36*,3,9
Cc1cc(C)cc(NC(=O)c2ccc(CSc3ncnc4nc[nH]c34)cc2)c1,0,-12,-1,4
CC1[C@@H]2[C@@H](COc3cccnc3)C[C@H](CN1C(=O)c1cccc(C#N)c1)N2C (stereo partly specified),1,7,1,3
CC(C)N1CCC2(CC1)Nc1ccccc1C(=O)N2Cc1ccccc1,-8,17,-3,-2
SMILES,USP10 block,USP8 block,UCHL1 block,USP7 block
COc1ccc([C@H]2Oc3cc(OC)cc(O)c3C(=O)[C@@H]2[C@@H]2C(=O)c3c(O)cc(O)cc3O[C@H]2c2ccc(OC)cc2)cc1,68*,19,10,26
O=C1CC(c2cccc(F)c2)c2sccc2N1 (stereo unspecified),1,3,3,-4
Cc1ccc(NC(=O)c2cnn3c2NC(C(=O)O)=CC3/C=C/c2ccccc2)cc1 (stereo unspecified),-6,34*,-164,-142
c1coc(-c2cc3nc(NCc4ccc5c(c4)OCO5)ccn3n2)c1,-5,58*,0,11
CCOc1ccc(-n2c(=O)c3sccc3n(CC(=O)Nc3cccc(C)c3)c2=O)cc1,41*,22,0,5
CCCc1nnc(NC(=O)c2cc(-c3ccccc3O)n[nH]2)s1,54*,1,4,16
Cc1nn2c(CNS(=O)(=O)c3ccc(C)c(C)c3)c(C)nc2s1,1,-11,-1,1
COc1ccc2c(c1)c(CC(=O)Nc1ccc3c(c1)OCCO3)c(C)n2C(=O)c1ccc(Cl)cc1,8,5,4,-2
CC(Oc1ccccc1Cl)C(=O)Nc1nonc1-c1ccccc1 (stereo unspecified),15,33*,5,7
